The text below walks through data of PubChem BioAssay AID1490 (National Center for Advancing Translational Sciences (NCATS), 2009).

Several values for one entry are separate records, joined by “and”; a condition that tells them apart may be missing. Equal entries are not always repeated. Among all 310,000 compounds or so, about 11,000 (3.5%) were called active. Inconclusive results (about 4%) are left out. Calls come from the whole dose curve; as a rule, active = well fitted inhibition curve with a large enough effect; inconclusive = small, poorly fitted or top-dose-only effect, or another doubt; inactive = no such curve, though single readings can be large or run the other way. The sample as a whole holds a higher share of actives than the screen did. Non-standard residues stand in square brackets, D forms with d. Residues, ends and D or L forms follow the SMILES beside them. ξ: configuration not given here. *: point of attachment. Cbz = O=C(OCc1ccccc1)*; ξL = CC(C)CC(N)C(=O)O; ξP = O=C(O)C1CCCN1
Potency is the fitted concentration of half-maximal effect.

The assay deals with 4'-phosphopantetheinyl transferase ffp (Bacillus subtilis) (UniProt Q9F4F7). The assay is described as follows: qHTS Assay for Inhibitors of Bacillus subtilis Sfp phosphopantetheinyl transferase (PPTase).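 For largest response in the series, negative = inhibition: 0% = enzyme reaction without inhibitor and -100% = no enzyme wells.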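 Note: the enzyme is Sfp with the accession as filed and its product quenches rhodamine fluorescence.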 To be noted: Biochemical Sfp PPTase activity. An excerpt:
Assay Submitter: Michael Burkart, University of California, San Diego
Screening Center PI: Austin, C.P.
Screening Center: NIH Chemical Genomics Center [NCGC]
The covalent attachment of a phosphopantetheinyl (4'-PP) arm to a variety of synthases and other proteins is a key posttranslational protein modification. The 4'-PP is installed on the proteins post-translationally from coenzyme A (CoA) on a conserved serine residue by action of phosphopantetheinyl transferase (PPTase) enzymes. Phosphopantetheinylation is essential for synthase activity, and removal of the PPTase gene precludes natural product synthesis in microorganisms, or in the case of fatty acid biosynthesis, renders the organism unviable. PPTase enzymes belong to a distinct structural superfamily. Within bacteria, these enzymes are grouped into two classes based upon primary structure, the AcpS-Type and Sfp-Type PPTases.
Sfp-type PPTases, corresponding to an activator of surfactin production in Bacillus subtilis, are responsible for modifying type I polyketide and nonribosomal peptide synthases of prokaryotes. Sfp-type PPTases are responsible for the activation of a variety of pathogen-associated virulence factors. Among these compounds are toxins such as mycolactone from Mycobacterium ulcerans, siderophores such as vibriobactin from Vibrio cholerae or mycobactin from Mycobacterium tuberculosis, as well as the mycolic acids which form the waxy cell wall of Mycobacteria. The biosyntheses of these natural products are considered attractive targets for drug design.
In search of small molecule Sfp-PPTase inhibitors, a fluorescence quenching assay was developed for detection of Bacillus subtilis Sfp-PPTase enzymatic activity in a miniaturized high-throughput format. The consensus ybbr acceptor peptide […] was N-terminally labeled with Black Hole Quencher-2 (BHQ-2) and used in combination with rhodamine-labeled coenzyme A as a co-substrate.
Inhibition of Sfp-PPTase was detected by recording the fluorescence intensity change over a 30-minute reaction period at a 525 nm excitation and 598 nm emission. Reagents were supplied by Michael Burkart and Timothy Foley, University of California at San Diego.
This BioAssay deposition is for validation of the developed Sfp-PPtase assay.
Assay Buffer: 50 mM Hepes-Na pH 7.6, 10 mM MgCl2, 0.01% Nonidet P-40, and 0.01% BSA.
3 uL of Sfp-PPTase enzyme (final concentration 15 nM) and 1 uL of substrate mixture (final concentration for rhodamine-CoA and BHQ-2-YbbR 5 uM and 12.5 uM, respectively) dispensed in columns 1, 2, 5 - 48. Columns 1 and 2 used to generate neutral control (uninhibited reaction)
Three uL of reagents, consisting of buffer (in columns 3 and 4 as negative control) and Sfp-PPTase (in columns 1, 2, 5 - 48) were dispensed into 1,536-well Greiner black solid bottom plate. Compounds (23 nL) were transferred via Kalypsys pintool equipped with 1,536-pin array. The plate was incubated for 15 min at room temperature, followed by the addition of 1 uL substrate to start the reaction. The plate was then centrifuged at 1000 rpm for 15 seconds, and the fluorescence intensity recorded on a ViewLux High-throughput CCD imager (Perkin-Elmer) using standard BODIPY optics (525 nm excitation and 598 nm emission). The plate was then incubated for 30 minutes, and a second read on the ViewLux was performed. The fluorescence intensity difference over the 30-minute period was used to calculate the respective reaction rate for each well.
Background: Quantitative high-throughput screening tests each substance at several concentrations.
Consider `CC1CCCC(C)N1C(=O)CSc1nnnn1C1CCCC1` (stereo not drawn), for which the largest response in the series, negative = inhibition is 18.7% (inactive).

For the compound `CC(=N\NC(=O)c1cc(Br)ccc1O)/C(=N/O)C(=O)Nc1ccccc1`, the largest response in the series, negative = inhibition is 16.6% (inactive).

On to `COc1cc(OC)c(C(=O)N2CCCC2)cc1OC`, for which the largest response in the series, negative = inhibition was 10.6% (inactive). Take `CCOCCOC(=O)C(C)Oc1ccc(Oc2ncc(C(F)(F)F)cc2Cl)cc1` (stereo not drawn): the largest response in the series, negative = inhibition was -1.26% (inactive). Still for that read-out and setting: for `CS(=O)(=O)n1nc(-c2ccco2)nc1N` the value was 23.7% (inactive). Take `CN(C)/C=C1\C=C(c2ccccc2)OC1=O`: the Potency is 20 µM (active). Turning to `CCCCCCCCCCOC(=O)Cn1c(COc2cccc(OC)c2)[n+](C)c2ccccc21`, the Potency is 44.7 µM (active). In the case of `O=[N+]([O-])c1ccccc1NCc1ccc(Cl)cc1`, the largest response in the series, negative = inhibition is -18.2% (inactive). Still for that read-out and setting: then `CC(=O)c1ccc(N2CCN(CC(O)c3ccccc3)CC2)cc1` (stereo not drawn), with 16.5% (inactive); and `CCOC(=O)CSc1nccc(N(C)C)c1C#N`, with -4.04% (inactive). Consider `S=C(NCCc1ccccc1)N1CCCCC1`, for which the largest response in the series, negative = inhibition is 5.57% (inactive). Regarding `Cc1ccc(-c2nc3ccccc3[nH]c2=O)cc1`, the largest response in the series, negative = inhibition was 9.46% (inactive). Regarding `Cc1nnc(N/N=C/C2CC=CCC2)[nH]c1=O` (stereo not drawn), the Potency was 79.4 µM (active).

As for `Oc1c(C(c2ccccn2)N2CCOCC2)ccc2cccnc12` (stereo not drawn), the Potency is 35.5 µM (active). Regarding `CCOC(=O)N1CCN(C(=O)C2CCN(c3ncnc4c3sc3cccc(F)c34)CC2)CC1`, the largest response in the series, negative = inhibition was -3.49% (inactive). As to `Cc1cc(-c2ccc(S(=O)(=O)N3CCc4ccccc4C3)s2)on1`, the largest response in the series, negative = inhibition is 12.5% (inactive). For `CCc1ccc(-c2cc(C(=O)NCc3ccco3)c3ccccc3n2)s1`, the Potency is 31.6 µM (active).

Regarding `COC(=O)c1cccc(-n2[nH]nnc2=S)c1`, the Potency is 15.8 µM (active). For the compound `CCOC(=O)CNc1nc(Cl)nc(Nc2ccc(OC)cc2OC)n1`, the largest response in the series, negative = inhibition was 11.3% (inactive). Same read-out and setting: for `CC1CCN(C(=O)C2CCN(S(=O)(=O)N3CCC4(CC3)OCCO4)CC2)CC1` the value was 17.9% (inactive); for `Cc1cc(NS(=O)(=O)c2ccc(NC(=O)C(C)Oc3cccc(C)c3C)cc2)nc(C)n1` (stereo not drawn), 8.85% (inactive). Turning to `COC(=O)CNC(c1ccccc1Cl)c1cc(Br)ccc1NC(=O)CCN1CCOCC1` (stereo not drawn), the Potency was 56.2 µM (active). In the case of `O=c1c2cc(Br)ccc2nc(-c2cccc(Cl)c2)n1O`, the largest response in the series, negative = inhibition is 10.6% (inactive). With `COc1ccc(C(=O)Nc2c(Cl)cc(Cl)cc2C(=O)N2CCC(C)CC2)cc1`, the largest response in the series, negative = inhibition is 11.9% (inactive). With `CCCN(CCc1ccccc1)C1CCc2c(O)cccc2C1` (stereo not drawn), the largest response in the series, negative = inhibition is 21.2% (inactive). As to `CC1C(=O)C(C)C(c2ccc(O)cc2)NC1c1ccc(O)cc1` (stereo not drawn), the largest response in the series, negative = inhibition is 4.83% (inactive).

Take `COc1cccc(CNC(=O)CCCC(=O)Nc2cccc([N+](=O)[O-])c2)c1`: the largest response in the series, negative = inhibition was 4.84% (inactive). The same measure, in the same setting: for `O=C(N/N=C/c1cccc(Br)c1)c1ccc(N2CCCC2=O)cc1` the value was 2.98% (inactive); for `COc1cccc(NC(=O)C/C(C)=N/NC(=O)C2CCCCC2)c1`, 9.15% (inactive). Still for that read-out and setting: for `O=C(CN1C(=O)S/C(=C\c2ccccc2F)C1=O)NCCCn1ccnc1` the value was 16.3% (inactive). Regarding `CCOC(CNC(=O)C1CCN(S(=O)(=O)c2ccc3nc4c(c(C(=O)O)c3c2)CC(C)CC4)CC1)OCC` (stereo not drawn), the largest response in the series, negative = inhibition is 9.57% (inactive). The same measure, in the same setting: for `COC(=O)c1c(NC(=O)c2cccs2)sc2c1CCCC2` the value was 6.07% (inactive); for `CCOc1cc(-c2noc(CCCC(=O)NC3CCCCC3)n2)ccc1OC`, 13% (inactive); for `Cc1ccc(CNCc2ccc3c(c2)OCO3)c(C)c1`, -14.4% (inactive).

As for `COCCNC(=S)N(CCc1c(C)[nH]c2ccc(C)cc12)Cc1cccnc1`, the largest response in the series, negative = inhibition is 5.81% (inactive). For `CCn1c(-c2ccoc2C)n[nH]c1=S`, the largest response in the series, negative = inhibition was 11.6% (inactive). Still for that read-out and setting: for `Cc1nc2ccccc2n1CC(O)c1ccccc1` (stereo not drawn) the value was 2.21% (inactive); for `CC(C)(C)c1cc(C(=O)NCc2cccnc2)ccn1`, -7% (inactive). The same measure, in the same setting: then `Cc1ccc(NC(=O)CSc2nnc(CNC(=O)c3ccccc3F)o2)cc1Cl`, with 12.4% (inactive).

Regarding `O=C(O)c1ccccc1C(=O)Nc1nc(-c2ccccc2)cs1`, the largest response in the series, negative = inhibition is 6.83% (inactive). On the same count and under the same terms, then `CC(C)CC(NC(=O)C1CCCN1C(=O)[C@@H](C)NC(=O)OCc1ccccc1)C(=O)NCC(N)=O` (stereo partly drawn) (Cbz-[dA][ξP][ξL]G-NH2), with 4.6% (inactive); and `O=C(CSc1ncn[nH]1)Nc1ccnc2ccccc12`, with 12.4% (inactive); and `COC(=O)c1ccccc1NC(=S)NC(=O)c1ccccc1F`, with 10.1% (inactive). Take `Cc1c(Cl)cccc1NC(=S)NCc1ccc2c(c1)OCO2`: the largest response in the series, negative = inhibition is 0.527% (inactive). For the compound `COC(CNC(=O)c1ccc2c(c1)ncn2-c1cc(C)cc(C)c1)OC`, the largest response in the series, negative = inhibition is 8.91% (inactive). On the same count and under the same terms, for `C[C@]12CC[C@@H]3C(=CCc4cc(O)ccc43)[C@@H]1CCC2=O` the value was -11.9% (inactive); for `COc1ccc(N(Cc2cc3cc(OC)ccc3[nH]c2=O)S(C)(=O)=O)cc1`, -8.56% (inactive). As for `O=c1[nH]c(=S)[nH]c2[nH]c(=S)[nH]c12`, the Potency was 3.16 µM (active). On to `COc1ccc(C)cc1NC(=O)c1[nH]c(C)c(C(C)=O)c1C`, for which the largest response in the series, negative = inhibition is 1.79% (inactive). On the same count and under the same terms, for `Cc1nc2cc(C(F)(F)F)ccc2n1CCNc1nc(-c2cc(Cl)c(N)c(Cl)c2)cs1` the value was 9.07% (inactive). For the compound `CCOc1ccc(S(=O)(=O)NCC2CCCO2)cc1` (stereo not drawn), the largest response in the series, negative = inhibition is 12.6% (inactive). As to `O=C(c1cccnc1)N1CCN(S(=O)(=O)c2cccs2)CC1`, the largest response in the series, negative = inhibition was 2.77% (inactive). Same read-out and setting: then `O=C(Nc1ccc(S(=O)(=O)NCC2CCCO2)cc1)c1ccc(F)cc1` (stereo not drawn), with 10.5% (inactive); and `Cc1cc(C)n(-c2ccc(Cl)c(C(=O)O)n2)n1`, with -14.9% (inactive). On to `Cc1cc2c(cc1S(=O)(=O)CCC(=O)NCc1ccccc1)OCC(=O)N2`, for which the largest response in the series, negative = inhibition was 18.5% (inactive).

`COc1ccc(-n2c(=S)[nH]c3sc4c(c3c2=O)CCc2ccccc2-4)cc1`: the Potency is 17.8 µM (active). In the case of `Oc1cc2c(cc1O)CN(C(=S)NCCc1ccc(Cl)cc1)CCC2`, the Potency was 56.2 µM (active) and 44.7 µM (active). Consider `COc1ccc(N(CC(=O)Nc2cccc3ccccc23)S(C)(=O)=O)c(OC)c1`, for which the largest response in the series, negative = inhibition was 9.66% (inactive).
